Screens: PubChem, National Center for Advancing Translational Sciences (NCATS)
IL-2 act = activates IL-2 in a cell-based reporter assay | activation, % (series mostly up to about 46 µM) | IL-2 activation reporter assay, cell-based qHTS; stimulated with anti-CD3/CD4/CD28 beads; in transgenic mouse T cells | 0.065% of 360,000 active; in the data active = activation above about 50%; inconclusive = mostly about 30% to 49%; note: 0% is about no effect
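Readout is EGFP and DsRed signal by fluorescent plate cytometry after 18 h at 37 degrees C. Transgenic mouse T cells (750/well) received compound for 60 min before bead stimulation (anti-CD3, anti-CD4, anti-CD28); memory T cells served as non-tolerant control.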
NPSR antagonist = blocks cAMP signaling of the human neuropeptide S receptor; CHO-NPSR cells, cAMP TR-FRET, antagonist mode; AID 1461; 1% of 220,000 active; Potency, µM (top dose mostly 38.3 µM), for inactives: at the highest dose activity change, negative = inhibition, hits mostly inhibitors; Q6W5P4; note: potency is the fitted concentration of half-maximal effect; % is set by controls: 0 for no effect and ±100 for the full control effect; nearly all actives have a fitted effect of over 50% in size
Target sequence (Q6W5P4 whole entry, looked up): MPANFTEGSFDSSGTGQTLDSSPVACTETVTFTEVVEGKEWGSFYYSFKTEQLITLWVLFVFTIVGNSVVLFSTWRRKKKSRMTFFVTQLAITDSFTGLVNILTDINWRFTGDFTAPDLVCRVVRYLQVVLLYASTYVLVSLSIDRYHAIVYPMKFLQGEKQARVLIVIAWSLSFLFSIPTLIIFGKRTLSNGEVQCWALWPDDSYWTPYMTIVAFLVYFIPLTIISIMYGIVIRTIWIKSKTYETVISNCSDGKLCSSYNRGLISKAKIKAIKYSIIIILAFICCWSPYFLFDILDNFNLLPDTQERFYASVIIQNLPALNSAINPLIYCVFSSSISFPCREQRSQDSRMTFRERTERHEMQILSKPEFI
PKM2 act = PKM2 (human) enzyme activation. 0.34% of 260,000 active. purified PKM2, Kinase-Glo ATP luminescence, activation; response scale: 0% is enzyme alone, no compound. Potency, µM (top dose mostly 57.5 µM), for the others: at the highest dose activation, most hits filed as activators; note: potency is the fitted concentration of half-maximal effect; % is set by controls: 0 for no effect and ±100 for the full control effect; nearly all actives have a fitted effect of over 55% in size
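Purified hPK-M2 (>95%) run at intermediate activity with 0.1 mM ADP and 0.5 mM PEP in 50 mM imidazole pH 7.2, KCl, MgCl2; 1 h room temperature. ATP formed read by Kinase-Glo luminescence; normalized to uninhibited and no-enzyme controls.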
ClpP mod = qHTS Assay for Activators of ClpP. ATP-dependent Clp protease proteolytic subunit (Bacillus subtilis (strain 168)), P80244. purified B. subtilis ClpP, FRET peptide cleavage, 20 min. Potency, µM (highest dose often 57.5 µM), without a hit: at the top dose activity change, negative = active. 1.9% of 340,000 active; active = well fitted falling curve with a large enough effect; inconclusive = small, poorly fitted or top-dose-only effect; inactive = no such curve, though single readings can be large or run the other way; note: potency is the fitted concentration of half-maximal effect; the source files actives as falling curves though it sought activators and does not explain the sign; nearly all actives have a fitted effect of over 65% in size
Target sequence (P80244 whole entry, looked up): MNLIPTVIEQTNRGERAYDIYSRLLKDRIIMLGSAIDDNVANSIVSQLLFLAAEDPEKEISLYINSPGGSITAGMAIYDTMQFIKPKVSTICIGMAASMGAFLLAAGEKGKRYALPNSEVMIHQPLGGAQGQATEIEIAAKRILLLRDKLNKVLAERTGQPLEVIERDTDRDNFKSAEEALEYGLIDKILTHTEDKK
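FRET quenching reversal measured ClpP activation: 10 microg/mL B. subtilis ClpP at pH 8 with the FRET-FV decapeptide, read at 430 nm after 320 nm excitation. The 20-min minus 0-min signal was scaled between DMSO/no-enzyme wells and ADEP (5.8 microM final).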
* marks the source's active call; other numbers are inactive results; ! = not active in a repeat; [ ] = another dose, or the depositor's remark. Compounds with a hit are over-represented: about 2% of the library has one in this group of screens. Unless noted, calls come from the whole dose curve; as a rule, active = well fitted curve in the direction sought with a large enough effect; inconclusive = small, poorly fitted or top-dose-only effect, or another doubt; inactive = no such curve, though single readings can be large; an effect the other way counts as inactive or inconclusive.

What do the screens show for `CC(C)(C)c1ccc(OCc2ccc(C(=O)N/N=C/c3ccc(O)c(O)c3)cc2)cc1`?
IL-2 act: -6; NPSR antagonist: 13µM*; PKM2 act: -1%

What do the screens show for `CC(=O)N1CCN(CC(=O)O)CC1`?
NPSR antagonist: 9%; PKM2 act: 0%

How did Cc1c(F)cccc1NS(=O)(=O)c1ccc(OCCNS(C)(=O)=O)cc1 do in these assays?
IL-2 act: 1; NPSR antagonist: -14%; PKM2 act: 6.3µM*

Results for CC1(C)CC(=O)c2cc(C(=O)NC3CCSC3=O)c(=O)n(-c3ccccc3)c2C1 (stereo not drawn) ?
IL-2 act: -1; NPSR antagonist: -8%[46.1 µM]; PKM2 act: 0%; ClpP mod: 25µM*

Results for CCOC(=O)N1CCN(C(=O)CSC2=NS(=O)(=O)c3cc(Cl)ccc3N2)CC1 ?
IL-2 act: 0; ClpP mod: -1%

Results for Cc1ccc(SCCC(=O)NC(C)(C)C)cc1 ?
IL-2 act: 0; NPSR antagonist: -11%[46.1 µM]; PKM2 act: -16%; ClpP mod: -5%

How did O=C(O)c1ccccc1C(=O)c1ccc2c(c1)CCC2 do in these assays?
IL-2 act: 0

Results for O=C(CC(C(=O)O)c1ccccc1)Nc1cccc2ccccc12 (stereo not drawn) ?
IL-2 act: -1; NPSR antagonist: 11%; PKM2 act: -2%; ClpP mod: 1%

What do the screens show for `Cc1ccc(NC(=O)N2CCCC2C(=O)NCCC2=CCCCC2)cc1` (stereo not drawn)?
IL-2 act: -1; NPSR antagonist: -7%[46.1 µM]; PKM2 act: -2%; ClpP mod: 0%

Results for O=C(NCc1ccc(F)cc1)c1ccc(Cl)c(NC2=NC3CS(=O)(=O)CC3S2)c1 (stereo not drawn) ?
IL-2 act: -3; PKM2 act: -2%; ClpP mod: 0%

How did Cc1ccc(S(=O)(=O)c2cn(C)c3cc(N4CCN(C)CC4)c(F)cc3c2=O)cc1 do in these assays?
IL-2 act: -2; PKM2 act: 1%; ClpP mod: 25µM*!

What do the screens show for `O=C(COC(=O)c1cc(=O)[nH]c2ccccc12)Nc1cccc(S(=O)(=O)N2CCOCC2)c1`?
IL-2 act: -1; NPSR antagonist: 9%; PKM2 act: -3%; ClpP mod: -8%

What do the screens show for `CCCN(CC(=O)Nc1ccccc1C)C(=O)c1cnc(C)cn1`?
IL-2 act: -2; ClpP mod: 2%

Results for COc1cc2c(cc1NCc1ccccn1)oc1ccccc12 ?
IL-2 act: 1; NPSR antagonist: -6%[46.1 µM]; PKM2 act: 0%; ClpP mod: 28µM*

How did COCCSc1ccccc1C(=O)NCCCn1ccnc1 do in these assays?
IL-2 act: -1; NPSR antagonist: -8%[46.1 µM]; PKM2 act: 18%; ClpP mod: -1%

What do the screens show for `Cc1cc(C)n(-c2ccc(C(=O)NCc3ccc(F)cc3)cc2)n1`?
IL-2 act: 1; NPSR antagonist: -8%; PKM2 act: 2%

Results for CCOc1ccc(-n2c(SCC(=O)NCc3ccco3)nnc2-c2c[nH]c3ccccc23)cc1 ?
IL-2 act: -3; NPSR antagonist: 13µM*; PKM2 act: 4%; ClpP mod: -4%

Results for Cc1ccc(C)c(C(C)NC(=O)c2ccncc2)c1 (stereo not drawn) ?
IL-2 act: -1; PKM2 act: 2%[11.5 µM]; ClpP mod: -2%

Results for CC(=O)Nc1ccccc1OCC(=O)NCCc1ccc(Cl)cc1Cl ?
IL-2 act: -1; NPSR antagonist: 3%[46.1 µM]; PKM2 act: 5%; ClpP mod: 32µM*

How did CC(C)(C)OC(=O)N1CCC(c2c(C(=O)N3CCN(c4ccccn4)CC3)cnn2-c2ccccc2)CC1 do in these assays?
ClpP mod: -5%

Results for CCCCS(=O)(=O)CC(COc1ccccc1)OC(=O)c1ccccc1 (stereo not drawn) ?
IL-2 act: 0; NPSR antagonist: -19%[46.1 µM]; PKM2 act: -1%; ClpP mod: 0%

Results for Cc1ccccc1S(=O)(=O)N1CC(C(=O)O)=CC[C@H]1c1ccc(Cl)cc1 ?
IL-2 act: 2; ClpP mod: -5%

How did CCOc1ccc(-c2nc(C#N)c(NC3CC3)o2)cc1 do in these assays?
IL-2 act: -2; NPSR antagonist: 2%[46.1 µM]; PKM2 act: 4%; ClpP mod: 7.1µM*

Results for COc1ccc(-c2cc(C(F)(F)F)n3nc(C(=O)NCCCn4ccnc4)cc3n2)cc1 ?
IL-2 act: 0; NPSR antagonist: 18%[46.1 µM]; PKM2 act: -6%; ClpP mod: 28µM*

Results for O=C(NNc1c2ccccc2nc2ccccc12)C(O)c1ccccc1 (stereo not drawn) ?
IL-2 act: 1; NPSR antagonist: 10µM*; PKM2 act: 16%; ClpP mod: -2%

Results for CCCN1CCC(NC(=O)Nc2ccccc2C(=O)OC)CC1 ?
IL-2 act: -1; NPSR antagonist: -12%[46.1 µM]; PKM2 act: 4%; ClpP mod: 28µM*

What do the screens show for `CCOc1ccc2cc(C#N)c(SCC(=O)OCc3ccccc3)nc2c1`?
ClpP mod: 4%

How did Cc1ccc(NC(=O)CCC(=O)N/N=C/c2ccc([N+](=O)[O-])o2)cc1C do in these assays?
IL-2 act: 0; NPSR antagonist: 9%; PKM2 act: 1%; ClpP mod: 1%

What do the screens show for `COc1ccccc1NC(=O)COC(=O)CCC1CCCC1`?
IL-2 act: 1; ClpP mod: -1%

Results for CCc1ccc(CNC(=O)CCCn2nc(C)n3ccnc3c2=O)cc1 ?
IL-2 act: 0; PKM2 act: 0%; ClpP mod: 0%

Results for COC(=O)c1c(C)nc(C)c2c(=O)oc3ccccc3c12 ?
IL-2 act: 0; NPSR antagonist: 7%[46.1 µM]; PKM2 act: -1%; ClpP mod: 0%

How did Oc1ccc(C2Nc3cccc4cccc(c34)N2)c(O)c1 do in these assays?
IL-2 act: 0; NPSR antagonist: -11%[46.1 µM]; PKM2 act: 0%; ClpP mod: 32µM*

How did Cc1ccc(S(=O)(=O)N(CC(=O)NCCSCc2ccco2)c2cc(C)ccc2C)cc1 do in these assays?
IL-2 act: -3; ClpP mod: 2%

Results for COc1cccc(CNC(=O)C2CCN(S(=O)(=O)c3ccc4c(c3)OCCO4)CC2)c1 ?
IL-2 act: -2; PKM2 act: 11µM*; ClpP mod: 1%

How did Fc1ccc(Sc2ccccc2CNC2=NCCN2)cc1 do in these assays?
IL-2 act: -1; NPSR antagonist: -9%; PKM2 act: 3%; ClpP mod: 1%

Results for C/C=C/C=C\C(=O)Nc1cccc(C2=NOC3(C2)C[C@H](C(N)=O)N(C(=O)CC#N)C3)c1 (stereo partly drawn) ?
IL-2 act: 2; NPSR antagonist: 23%; PKM2 act: 20µM*; ClpP mod: -1%
